# Data: PubChem BioAssay AID720650 (Broad Institute, 2013)
# Unmarked numbers belong to inactive results. The source made the active and inactive calls. The rule behind the calls is not given here.
# Test: Biochemical counterscreen for C difficile toxins, absence of UDPG, inhibitor dose response (AID 720650)
# Details: series mostly up to 19.5 µM
row,Compound,AC50
1,CCNC(=O)C[C@H]1CC[C@@H]2[C@H](COc3ccc(NC(=O)c4ccc5c(c4)OCO5)cc3C(=O)N2C)O1,> 42 µM
2,CNC(=O)C1CCN(S(=O)(=O)c2c(C)noc2/C=C/c2ccccc2F)CC1,inactive
3,CCOC(=O)c1[nH]nc(-c2cc(CC)c(O)cc2O)c1-c1cscn1,inactive
4,C[C@@H]1CN([C@@H](C)CO)S(=O)(=O)c2ccc(C#Cc3ccncc3)cc2O[C@H]1CN(C)C(=O)C1CC1,inactive
5,Oc1ccccc1-c1cnc2cccnn12,> 39 µM
6,O=C(C[C@@H]1CC[C@@H]2[C@H](COC[C@@H](O)CN2C(=O)c2ccccn2)O1)NC1CCC1,inactive
7,COc1ccc(S(=O)(=O)N2CCOCC2)cc1NC(=O)COC(=O)c1[nH]c(C)c(C(C)=O)c1C,> 39 µM
8,CC(=O)Nc1ccc(NC(=O)CN2CCN(c3ccccn3)CC2)cc1,inactive
9,C[C@H](CO)N1C[C@H](C)[C@H](CN(C)Cc2ccc(Oc3ccccc3)cc2)Oc2cc(-c3ccncc3)ccc2S1(=O)=O,inactive
10,CCN1/C(=C2\OC(=S)N(C)C2=O)C=Cc2ccccc21,inactive
11,CN1C(=O)CSc2ccc(NC(=O)N3CCc4ccccc43)cc21,20.2 µM (active)
12,CC(C)c1cc(CN2CCN(Cc3ccc(F)c(F)c3)C(CCO)C2)[nH]n1 (stereo not drawn),inactive
13,CCOc1cc(/C=N/n2cnnc2)ccc1O,inactive
14,FC(F)(F)c1cc(CCN2CCNC[C@H]2Cc2cccc3ccccc23)cc(C(F)(F)F)c1,19.9 µM (active)
15,O=C(Nc1ccc(O)cc1)C1CCCN1S(=O)(=O)c1ccc(F)cc1 (stereo not drawn),10.9 µM (active)
16,CCOC(=O)/C=c1/s/c(=C/c2ccc3cc(OC)ccc3c2)c(=O)n1CC(=O)NCC1CCCO1 (stereo not drawn),inactive
17,Cc1ccc(S(=O)(=O)N2CC(CBr)=CCC2c2ccccc2)cc1 (stereo not drawn),13.9 µM (active)
18,CCN1CCN(S(=O)(=O)c2ccc3[nH]c(=O)oc3c2)CC1,inactive
19,CNC(=O)N(O)C1N(/N=C/c2cccs2)C(=S)SC1(C)C (stereo not drawn),> 39 µM

row,Compound,AC50
1,O=C(CSc1nnc(-c2ccncc2)o1)N1CCCCCC1,inactive
2,COC(=O)Cc1ccc(NC(=S)NCc2ccc(OC)cc2)cc1,inactive
3,O=C(C[C@H]1C[C@H]2c3cc(NC(=O)c4ccc5c(c4)OCO5)ccc3O[C@H]2[C@H](CO)O1)NCc1cccc(F)c1,inactive
4,CN1C(=O)c2cc(NC(=O)c3cccc(F)c3)ccc2OC[C@@H]2O[C@@H](CC(=O)NCC3CCCCC3)CC[C@H]21,inactive
5,COc1ccc(SC[C@H](C)CN2CC[C@H](NC(=O)OCc3ccccc3)CCC2=O)cc1,inactive
6,Cc1nn(C)cc1-c1n[nH]c(=S)n1-c1ccc(F)cc1,inactive
7,C[C@@H]1CN([C@@H](C)CO)S(=O)(=O)c2ccc(-c3ccncc3)cc2O[C@@H]1CN(C)Cc1ccc(Oc2ccccc2)cc1,inactive
8,Cc1cc(C(C)(C)C)cc(CN2CCN(S(=O)(=O)c3cccs3)CC2)c1O,inactive
9,S=c1nc(-c2ccc(Cl)cc2)[nH][nH]1,3.22 µM (active)
10,COc1ccccc1CNC(=O)CN(c1ccc(C)cc1)S(=O)(=O)c1c(C)n[nH]c1C,inactive
11,S=C(c1cn(Cc2ccccc2)c2ccccc12)N1CCOCC1,inactive
12,Cc1ccc(S(=O)(=O)N2CCOCC2)cc1C(=O)NCCCN1CCCC1=O,inactive
13,COc1ccc(C2=NS(=O)(=O)N(C)C(C(=O)NCc3ccc4c(c3)OCO4)=C2)cc1OC,inactive
14,O=C(NC(=S)NNC(=O)c1ccccc1F)c1cccnc1,inactive
15,Clc1ccc(-c2nc3ccc(Cl)cn3c2Cc2ccccc2)cc1,inactive
16,O=C(N/N=C/c1ccc(O)cc1)NC12CC3CC(CC(C3)C1)C2,11.2 µM (active)
17,COc1cc(/C=N/N2C(=O)C3C4C=CC(CC4)C3C2=O)ccc1O (stereo not drawn),inactive
18,Nc1ccc(C(=O)c2ccc3c(c2)OCCO3)cc1N,11.9 µM (active)
19,O=C(Nc1nnc(C(F)(F)F)s1)c1ccc(Br)s1,8.05 µM (active)
